Results filed as inconclusive are left out. Active and inactive are the calls of the source. Calls follow the shape of the dose curve; as a rule, active = well fitted curve in the direction sought with a large enough effect in the signal ratio in the repeat runs (not every such curve was filed as active); inconclusive = weak or mixed curves, or a change in a side signal; inactive = no such curve, though single readings can be large or run the other way; the % refers to the signal ratio.
assay: qHTS assay to identify small molecule agonists of the NFkB signaling pathway (AID 1159509); conditions: NFkB-bla ME-180 cells, beta-lactamase FRET ratio, 5 h; series mostly up to 61 µM
Description: National Center for Advancing Translational Sciences [NCATS]
NIH Chemical Genomics Center [NCGC]
U.S. Environmental Protection Agency [EPA]
National Institutes of Environmental Health Sciences [NIEHS]
National Toxicology Program [NTP]
U.S. Food and Drug Administration [FDA]
Transcription factors and their stimulated target gene expression play pivotal roles across many cellular processes including responses to environmental stimuli. Proper regulation of associated pathways is critical to maintain cell health and function. Constitutive activation of transcription factor pathways has been implicated in tumors as it may block cellular functions such as apoptosis and lead to invasion and metastasis. One important transcription factor that stimulates gene expression in response to cytokines, UV radiation, and other stimuli is nuclear factor-kappa B (NFkB). To measure activation of the NFkB pathway, the CellSensor NFkB-bla ME-180 cell line (Life Technologies, Carlsbad, CA) that stably expresses beta-lactamase reporter gene under the regulation of a NF-kB response element was used. This assay allows measurement of the NFkB pathway activity induced by compounds in a ME-180 cell line. This system quantitates NF-kB activity using a FRET-based assay system where beta-lactamase expression disrupts FRET, allowing for fluorescent measurement of activity. This cell line has been used to screen the Tox21 10K compound library and to identify compounds that induce the NFkB pathway activity.
Tox21 Assay Protocol Summary:
NFkB-bla ME-180 cells were dispensed at 2,000 cells/6 uL of assay medium per well into black wall/clear-bottom 1536-well plates using a Multidrop Combi (ThermoFisher Scientific, Waltham, MA) dispenser. After the assay plates were incubated at 37 C and 5% CO2 for an overnight, 23 nL of compounds dissolved in DMSO, positive controls or DMSO only was transferred to the assay plate by a Pintool station (Kalypsys, San Diego, CA). The assay plates were incubated at 37 C and 5% CO2 for 5 hr. One uL of LiveBLAzer B/G FRET substrate (Life Technologies) was added using a Flying Reagent Dispenser (Aurora Discovery, San Diego, CA) and the plates were incubated at room temperature for 1.5 hr. Fluorescence intensity (405 nm excitation, 460 nm and 530 nm emissions) was measured using an Envision plate reader (PerkinElmer, Shelton, CT).

Structure (SMILES)	outcome
Cc1c(C(N)=O)cc([N+](=O)[O-])cc1[N+](=O)[O-]	inactive
C[Si](C)(C)O[Si](C)(C)C	inactive
CCC(C)CO (stereo not given)	inactive
O=C(c1ccccc1)c1ccc(O)cc1O	inactive
CNCCCC12CCC(c3ccccc31)c1ccccc12	inactive
Nc1ncnc2nc[nH]c12	inactive
O=[N+]([O-])c1ccc2c(c1)Cc1ccccc1-2	inactive
CCCCC/C=C/C=C/C=O	inactive
COC(=O)c1ccccc1	inactive
CN(C)CCC=C1c2ccccc2CCc2ccccc21	inactive
CC(C)CC(C)(O)C#CC(C)(O)CC(C)C (stereo not given)	inactive
CC(=O)C1(C)CC2=C(CCCC2(C)C)CC1C (stereo not given)	inactive
CCCCCCCCCCCO	inactive
O=C(Nc1ccc([N+](=O)[O-])cc1Cl)c1cc(Cl)ccc1O	inactive
Cc1[nH]c(=O)c(C#N)cc1-c1ccncc1	inactive
C/C=C/C(=O)O	inactive
CC1=CCC(C(C)(C)O)CC1 (stereo not given)	inactive
C=C(C)C(=O)OCCOC(=O)C(=C)C	inactive
O=c1oc(=O)c2cc3c(=O)oc(=O)c3cc12	inactive
CC(C)OC(=O)C(C)(C)Oc1ccc(C(=O)c2ccc(Cl)cc2)cc1	inactive

Structure (SMILES)	outcome
CCCCNS(=O)(=O)c1ccccc1	inactive
CCC(C)(O)CCCC(C)C (stereo not given)	inactive
O=C=Nc1ccc(Cc2ccc(N=C=O)cc2)cc1	inactive
COc1cc([C@@H]2c3cc4c(cc3[C@H](O)[C@H]3COC(=O)[C@H]23)OCO4)cc(OC)c1OC	inactive
c1cc(N(CC2CO2)CC2CO2)ccc1OCC1CO1 (stereo not given)	inactive
Cc1ncc[nH]1	inactive
O=C(/C=C/C=C/c1ccc2c(c1)OCO2)N1CCCCC1	inactive
CC(C)=CCCC(C)CCO (stereo not given)	inactive
c1ccc2c(c1)Oc1ccccc1S2	inactive
O=C1c2cccc(O)c2C(=O)c2c(O)cccc21	inactive
O=C(OCc1ccccc1)c1ccccc1O	inactive
CC(C)Oc1ccc2c(=O)c(-c3ccccc3)coc2c1	inactive
Oc1ccc(O)cc1	inactive
O=CCc1ccccc1	inactive
COc1c(Cl)c(Cl)c(Cl)c(Cl)c1Cl	inactive
Nc1ccc(S(=O)(=O)Nc2cnc3ccccc3n2)cc1	inactive
C#C[C@]1(O)CC[C@H]2[C@@H]3CCc4cc(OC)ccc4[C@H]3CC[C@@]21C	inactive
c1ccncc1	inactive
O=P(O)(O)O	inactive
S=C(NC1CCCCC1)NC1CCCCC1	inactive
